PubChem BioAssay (NCATS)
Records with an inconclusive call do not appear. Unmarked numbers belong to inactive results. Calls come from the whole dose curve; as a rule, active = well fitted inhibition curve with a large enough effect; inconclusive = small, poorly fitted or top-dose-only effect; inactive = no such curve, though single readings can be large or run the other way.

target: Retinaldehyde dehydrogenase 3 (Homo sapiens) (UniProt P47895); test: qHTS for Inhibitors of the Aldehyde Dehydrogenase Family (ALDH1A3) Primary screen (AID 2061315); conditions: ALDH inhibition qHTS; series mostly up to 56 µM; activity change, negative = inhibition: at the top concentration;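 note: plate controls were DMSO vehicle for no effect and reference inhibitor for full effect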

SMILES | activity change, negative = inhibition [%]
Cc1cc(C)nc(NC(=S)N2CCN(c3cc(C(F)(F)F)nc(C)n3)CC2)c1 | 12.3
Cc1cc(C)nc(NC(=S)N2CCN(c3ccc(C(F)(F)F)cc3C(F)(F)F)CC2)c1 | 10
Fc1cccc(CNc2ncnc3ccc(-c4ccc5c(c4)OCO5)cc23)c1 | 8.81
O=C(NCc1cccnc1)C1CCN(S(=O)(=O)c2cccs2)CC1 | -4.42
Cc1ccc(S(=O)(=O)Nc2ccccc2C(=O)Nc2nc(-c3ccccc3)c(Br)s2)cc1 | -1.8
CCCCNc1nc(C)nc2c1nc(C)n2CCC | 4.22
Cc1cc(-c2nnc3n2CCCCC3)c(C)n1-c1cccc(Cl)c1 | -7.28
CCOC(=O)Nc1sc2c(c1C(N)=O)CCCC2 | 13
Cc1cc2c(s1)c1cnn(Cc3ccccc3F)c(=O)c1n2C | 0.197
Cc1cccc(-c2ccc3ncnc(NCc4cccnc4)c3c2)c1 | -4.1
COc1ccc2nc(-c3cccc(F)c3)sc2c1 | -29.2
CCCn1c(C)nc2c(N3CCCN(Cc4ccccc4)CC3)nc(C)nc21 | 2.49
O=C(OCC#CCSc1nnc(-c2cccc3ccccc23)o1)c1ccc(SC(F)(F)F)cc1 | 3.51
Cc1ccc(NS(=O)(=O)c2ccc3c(c2)CCC(=O)N3C)cc1Cl | 7.96
Cc1ccc(C(=O)Nc2nnc(-c3ccco3)o2)cc1 | 14.1
COc1cccc(C2c3c(ncn(-c4ccccc4C)c3=N)Oc3ccc4ccccc4c32)c1 (configuration not stated) | -11.6
c1nc(N2CCOCC2)c2cc(-c3ccc4c(c3)OCO4)ccc2n1 | 4.84
O=C(Cc1nnc(CNC(=O)c2ccccc2)o1)Nc1cc(C(F)(F)F)ccc1Cl | 17
CC(=O)Nc1sc2c(c1C(O)c1nc3ccccc3s1)CCN(C(C)C)C2 (configuration not stated) | 2.24
c1nc(NCCc2cnc[nH]2)c2cc(-c3ccoc3)ccc2n1 | 0.811
COc1cccc(-c2nnc3n2N=C(c2cc(OC)ccc2OC)CS3)c1 | 5.53
COc1ccc(C2Nc3ccccc3C(=O)N2Cc2ccc3c(c2)OCO3)cc1COc1c(C)cc(NC(C)=O)cc1C (configuration not stated) | -8.23
Cc1cccc(S(=O)(=O)Nc2cnccc2C(=O)Nc2nc(-c3ccccc3)cs2)c1 | 11.3
N#Cc1ccccc1Nc1ncc(-c2cccc3ccccc23)o1 | -20.7
COc1cc(-c2ccc3ncnc(NCCc4cnc[nH]4)c3c2)cc(OC)c1OC | -2.22
COc1cc(-c2ccc3ncnc(NCC4CCCO4)c3c2)cc(OC)c1OC (configuration not stated) | -12.3
COc1ccc(C2=Nn3c(nnc3-c3ccccc3O)SC2)c(OC)c1 | 14
